Assay outcomes: PubChem, National Center for Advancing Translational Sciences (NCATS)
Only some compounds are listed: those with a hit (about 14% of all), similar ones and a draw of the others.
FBPA Giardia inh: inhibitors of Giardia lamblia fructose-1,6-bisphosphate aldolase; A8B2U2; purified Giardia FBPA; Potency, µM (highest dose often 59.6 µM), for inactives: at the highest dose activity, negative = inhibition, most hits filed as inhibitors; actives 0.71% (n = 290,000); AID 2451; also: potency is read from the fitted curve at half-maximal effect; nearly all actives have a fitted effect of over 55% in size
Target sequence (A8B2U2 whole entry, looked up): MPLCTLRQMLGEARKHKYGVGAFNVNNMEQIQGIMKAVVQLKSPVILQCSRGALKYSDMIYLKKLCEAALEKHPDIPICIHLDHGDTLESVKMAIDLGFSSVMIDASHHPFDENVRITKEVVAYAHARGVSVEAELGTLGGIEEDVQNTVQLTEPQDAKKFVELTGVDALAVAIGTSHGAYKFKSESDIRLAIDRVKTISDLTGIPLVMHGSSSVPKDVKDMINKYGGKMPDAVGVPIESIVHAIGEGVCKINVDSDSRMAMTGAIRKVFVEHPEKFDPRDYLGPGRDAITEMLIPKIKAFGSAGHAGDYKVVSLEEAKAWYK
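40 nM FBPA preincubated 10 min at RT with compound (up to 57.5 uM final), then substrate plus GAPDH/TPI/NAD/arsenate coupling and diaphorase/resazurin added. Fluorescence read after 20 min at RT, 525/598 nm.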
Pf growth 96h: P. falciparum growth inhibition at 96 hours; Potency, µM (highest dose often 28.7 µM), for the others: top-dose activity change, negative = inhibition, actives largely listed as inhibitors; actives 6.9% (n = 320,000); P. falciparum luciferase reporter growth, 96 h; also: potency is read from the fitted curve at half-maximal effect
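Plates of compound plus infected erythrocytes (2% hematocrit, 0.05% parasitemia final) incubate 96 hours, 37 C, 5% CO2. Detection reagent added; reduced luminescence from the parasites' luciferase reporter flags inhibition.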
Pf growth 48h: P. falciparum growth inhibition at 48 hours (one generation); P. falciparum luciferase growth in erythrocytes, 48 h; Potency, µM (top dose mostly 28.7 µM), for inactives: top-dose activity change, negative = inhibition, usual class: inhibitors; actives 5.9% (n = 310,000); AID 504832; also: potency is read from the fitted curve at half-maximal effect
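Cell-based growth assay: transgenic P. falciparum expressing firefly luciferase, cultured in red cells within RPMI 1640 containing 0.5% w/v Albumax, 24 mM bicarbonate and gentamycin. A drop in luciferase activity indicates inhibition.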
HCMV antiviral: blocks human cytomegalovirus replication; activity change, negative = inhibition, % at 57.5 µM; AID 1259415; actives 4.5% (n = 410,000); HFF cells, HCMV-luciferase reporter, 72 h; active compounds read low; in the data active = activity change below about -60%; inconclusive = no clear call, values can overlap the other calls; inactive = above about -39%
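HFF cells seeded 16 h at 37C, treated with compounds, infected with luciferase-reporter HCMV at MOI 1 PFU/cell; luciferase read at 72 h post infection, normalized to buffer-only and Salinomycin controls.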
Sm TGR block: blocks Schistosoma mansoni thioredoxin glutathione reductase. Q962Y6. purified TGR, DTNB reduction, TNB absorbance 405 nm. Potency, µM (series often up to 114 µM), for inactives: at the highest dose activity change, negative = inhibition, most hits filed as inhibitors. actives 3% (n = 360,000). AID 485364; also: potency is read from the fitted curve at half-maximal effect; nearly all actives have a fitted effect of over 60% in size
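TGR 20 nM + NADPH 100 uM (dispensed conc.), cpd preinc 15 min RT; start with NADPH (500 uM addition) then DTNB (15 mM addition). Kinetic TNB absorbance, 405 nm filter. Four-parameter Hill fit across titration.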
* = called active by the depositor; ? = inconclusive; nt = not tested or not shown; ! = repeats disagree; [ ] = remark or other dose. Unless noted, calls follow the shape of the dose curve; as a rule, active = well fitted curve in the direction sought with a large enough effect; inconclusive = small, poorly fitted or top-dose-only effect, or another doubt; inactive = no such curve, though single readings can be large; an effect the other way counts as inactive or inconclusive. % is scaled to controls: 0 for no effect and ±100 for the full control effect.

SMILES | FBPA Giardia inh | Pf growth 96h | Pf growth 48h | HCMV antiviral | Sm TGR block
CN(CC(=O)Nc1cccc(S(=O)(=O)N2CCCCC2)c1)Cc1ccc(F)cc1 | nt | 9.28µM* | 13.1µM* | -13.3 | 4.0%
COc1ccc(C(=O)NCc2ccncc2)cc1S(=O)(=O)NCc1ccc(Cl)cc1 | nt | 10.4µM* | ? | -4.5 | -28.2%
c1ccc(CCCNc2ncccn2)cc1 | -11.6% | 3.29µM* | 69.4% | -29.7 | -0.2%
CN(C)S(=O)(=O)c1cccc(C(=O)Nc2ccccc2N2CCCCC2)c1 | 14.5% | ? | ? | -34.4 | 5.0%
O=C(NCCCN1CCc2ccccc2C1)C1CCN(c2nnc(-n3cccc3)s2)CC1 | -29.3% | ? | 4.15µM* | 1.6 | -17.0%
CCCCC[C@H](C)N1C[C@H](COCc2ccccc2)Oc2cc(N3CC[C@@H](N(C)C)C3)ccc2S1(=O)=O | nt | nt | nt | -100.6* | nt
CC(C)NC(=O)C1(C)CSCC(=O)N1Cc1ccco1 (stereo not drawn) | nt | nt | nt | -6.0 | nt
COc1cccc(Nc2ncc3nc(-c4cc(F)cc(F)c4)c(=O)n(C4CC4)c3n2)c1 | 4.4% | nt | nt | nt | nt
COc1ccc(Cl)cc1NC(=O)Cn1ncc2c3ccccc3n(Cc3ccccc3)c2c1=O | nt | nt | nt | -67.9* | -9.5%
Cc1cccc2cc(CN(Cc3cccs3)Cc3nnnn3Cc3ccccc3)c(=O)[nH]c12 | -8.0% | -1.3%[5.75 µM] | ? | ? | 4.0%
COc1ccc(NC(=O)COC(=O)CCC(=O)c2cccs2)cc1OC | nt | 5.1% | -4.9% | -16.5 | -14.4%
Cc1ccc(C)c(N2CCN(C(=O)CCC(=O)N3CCOc4ccc(Cl)cc43)CC2)c1 | -3.9% | 4.15µM* | ? | -80.2* | 22.7%
Cc1ccc(NC2CCCN(C(=O)c3ccc4[nH]ccc4c3)C2)cc1C (stereo not drawn) | -6.5% | 13.1µM* | ? | 6.9 | -2.9%
CCO[C@H]1OC(C(=O)NCc2nc3ccccc3[nH]2)=C[C@@H](c2ccccc2)[C@@H]1CCCO | 16.0% | -6.6% | -3.3% | -4.4 | -14.2%
CCc1ccc(CNC(=O)C2CCCN(S(=O)(=O)c3ccc4c(ccn4C)c3)C2)cc1 (stereo not drawn) | nt | nt | nt | -11.3 | 0.4%
COc1ccc(C2NC(=S)NC3=C2CCc2cc(OC)ccc23)cc1 (stereo not drawn) | -28.1% | 5.86µM* | ? | -9.4 | -29.0%
Cc1cc(-c2nnc3n2N=C(c2ccc(-c4ccccc4)cc2)CS3)n[nH]1 | -0.2% | ? | 10.4µM* | 77.3 | 1.3%
CCOc1ccccc1N1CCN(Cc2cccc(OC)c2O)CC1 | -22.2% | nt | 3.29µM* | -13.9 | -10.7%
CN(CCOc1ccccc1)C(=O)c1ccc(Cl)c(S(=O)(=O)N2CCCCC2)c1 | nt | ? | ? | -13.2 | -26.1%
COc1ccc2c(c1)O[C@H](c1ccc3c(c1)OCO3)[C@@H](OC(=O)Nc1ccc(C)c(Br)c1)C2=O | 0.7% | nt | nt | nt | nt
Cc1ccc(N(Cc2ccccc2)C(=O)c2cccc(S(=O)(=O)N3CCN(C)CC3)c2)cc1 | nt | ? | ? | -22.8 | 1.5%
Cc1ccc(-c2nnc3n2N=C(c2ccccc2Br)CS3)cc1 | -0.3% | -1.1% | 11.7µM* | -77.8* | -23.8%
O=C(C1CCN(CCc2ccccc2)CC1)N1CCOCC1 | nt | nt | nt | 14.8 | nt
O=C1c2ccc(Cl)cc2S(=O)(=O)c2cccc(C(=O)N3CCC(Cc4ccccc4)CC3)c21 | nt | 1.3% | 39.8% | -26.6 | ?
C#CCOc1ccccc1CNc1ccccc1 | -0.3% | -0.5% | 4.6% | -31.9 | -2.5%
SMILES | FBPA Giardia inh | Pf growth 96h | Pf growth 48h | HCMV antiviral | Sm TGR block
CCOC(=O)Cc1ccc(NC(=O)NC(C)c2c(-n3cccc3)sc(C)c2C)cc1 (stereo not drawn) | nt | nt | nt | -15.6 | 3.0%
COc1ccccc1Nc1nc2c(S(=O)(=O)c3ccc(C(C)C)cc3)nnn2c2ccsc12 | nt | nt | nt | 19.5 | 5.0%
COc1ccc(CN2C(=O)C(n3ccc4ccccc43)c3cc(OC(F)(F)F)ccc32)cc1 (stereo not drawn) | nt | nt | nt | -90.9* | nt
Cc1ccc(C)c(Cn2nnc3c(=O)[nH]c(C4CCN(S(=O)(=O)c5ccc(S(=O)(=O)NC6CC6)cc5)CC4)nc32)c1 | -3.2% | -0.6% | 2.62µM* | 5.9 | -5.9%
CCOc1cccc(-c2c(C(=O)N/N=C/c3cccs3)nnn2-c2nonc2N)c1 | nt | ? | -27.4% | -4.1 | -8.7%
COCCNC(=O)CC(c1ccccc1)c1ccccc1 | 10.2% | 9.28µM* | nt | -5.5 | -5.3%
On1onc2c3cc(-c4ccccc4)nc3ccc21 | -26.6% | nt | ? | -108.0* | 2.2%
O=C(Nc1ccc(Cl)cc1)N1CCN(c2ccccc2)CC1 | -0.8% | 11.7µM* | ? | -24.5 | -3.0%
Cc1nc(-c2cccc(F)c2)sc1CCNC(=O)Cc1ccc(F)cc1 | nt | nt | nt | 6.2 | -6.5%
CN(CC(=O)NC(=O)NC1CCCCC1)CC(=O)Nc1ccc(OC(F)(F)F)cc1 | nt | ? | 5.22µM* | -18.4 | -21.5%
NS(=O)(=O)c1cccc(NC(=S)NC(=O)C23CC4CC(CC(C4)C2)C3)c1 | -1.1% | 44.3% | 7.3% | 57.4 | ?
O=C(Nc1cc(Cl)cc(Cl)c1)c1ccc(F)c(S(=O)(=O)N2CCCCCC2)c1 | nt | nt | nt | 40.6 | -2.7%
Cc1ccc(S(=O)(=O)N2CCC(=O)N(C(COCc3cccc(C(F)(F)F)c3)Cc3ccccc3)CC2)cc1 (stereo not drawn) | -6.0% | 6.57µM* | ? | 0.6 | -5.8%
COc1ccccc1C1CC(c2ccc(NS(C)(=O)=O)cc2)=NN1C(=O)c1ccccc1 (stereo not drawn) | -1.2% | ? | 2.08µM* | 12.8 | -0.4%
CCCCC/C=C\C\C=C/C=C/C=C/[C@@H](O)[C@@H](O)CCCC(=O)O | 2.2% | nt | nt | nt | nt
COc1cc(CN2CC(=O)N(c3ccc(C)c(C)c3)C2=S)cc(OC)c1OC | 5.5% | 13.4% | 1.04µM* | -15.0 | -0.7%
CC1CN(C(=O)/C=C/c2ccc([N+](=O)[O-])s2)CC(C)O1 (stereo not drawn) | 0.6% | ? | ? | -67.6* | 20µM*
O=C(NC1CC1)C1=C[C@H](c2ccc(C(F)(F)F)cc2)C[C@H](OCc2ccc(CO)cc2)O1 | -13.2% | ? | ? | 8.4 | ?
CC(=O)c1c(C)[nH]c(C(=O)CN2CCN(S(=O)(=O)c3ccc(C(C)C)cc3)CC2)c1C | nt | 11.7µM* | 11.7µM* | -27.2 | ?
COc1ccccc1CCNC1CCC(C(C)(C)C)CC1 (stereo not drawn) | 3.3% | 2.62µM* | 2.33µM* | -10.5 | -0.2%
O=C(O)C1CCN(S(=O)(=O)c2ccc(N3CCC(O)CC3)c([N+](=O)[O-])c2)CC1 | nt | 9.28µM* | ? | 15.3 | -6.8%
Cc1ccc(NS(=O)(=O)c2ccc(-n3cccn3)cc2)cc1C | nt | ? | ? | -92.9* | -5.7%
O=C(Nc1ccc(Br)cc1)c1ccco1 | -2.3% | nt | 112.9% | ? | -5.2%
